This is a sample that favours compounds with a hit; in the whole collection about 6.9% have one here.
JMJD2A Tudor inh – qHTS Assay for Inhibitors of JMJD2A-Tudor Domain; Lysine-specific demethylase 4A (Homo sapiens), O75164; AlphaScreen JMJD2A-Tudor / H3K4me3 peptide binding; Potency, µM (highest dose often 114 µM), without a hit: top-dose activity change, negative = inhibition, hits mostly inhibitors; 4.4% of 390,000 active; further: on the % scale 0 is the no-effect control and ±100 the full control effect; nearly all actives have a fitted effect of over 50% in size
L3MBTL1 inh – qHTS Assay for the Inhibitors of L3MBTL1. Potency, µM (highest dose often 57.1 µM), for the others: at the highest dose activity, negative = inhibition, hits mostly inhibitors. 0.66% of 230,000 active. Lethal(3)malignant brain tumor-like protein 1 (Homo sapiens), Q9Y468. AID 485360, 2010. AlphaScreen L3MBTL1–H3K9me1 peptide binding; further: on the % scale 0 is the no-effect control and ±100 the full control effect; nearly all actives have a fitted effect of over 60% in size
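L3MBTL1 50 nM + b-AHA-H3(1-15)K9me1 75 nM, 30 min RT; compound added, 30 min RT; streptavidin donor/Ni-chelate acceptor beads 10 ug/mL each final, 30 min RT dark; AlphaScreen read.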
VDR inh – Inhibitors of the vitamin D receptor (VDR): qHTS; Vitamin D3 receptor (Homo sapiens), P11473; VDR-SRC2-3 peptide fluorescence polarization, 2 h; Potency, µM, without a hit: max response, negative = inhibition, most hits filed as inhibitors; 0.93% of 400,000 active; further: on the % scale 0 is the no-effect control and ±100 the full control effect
Target sequence (P11473 whole entry, looked up): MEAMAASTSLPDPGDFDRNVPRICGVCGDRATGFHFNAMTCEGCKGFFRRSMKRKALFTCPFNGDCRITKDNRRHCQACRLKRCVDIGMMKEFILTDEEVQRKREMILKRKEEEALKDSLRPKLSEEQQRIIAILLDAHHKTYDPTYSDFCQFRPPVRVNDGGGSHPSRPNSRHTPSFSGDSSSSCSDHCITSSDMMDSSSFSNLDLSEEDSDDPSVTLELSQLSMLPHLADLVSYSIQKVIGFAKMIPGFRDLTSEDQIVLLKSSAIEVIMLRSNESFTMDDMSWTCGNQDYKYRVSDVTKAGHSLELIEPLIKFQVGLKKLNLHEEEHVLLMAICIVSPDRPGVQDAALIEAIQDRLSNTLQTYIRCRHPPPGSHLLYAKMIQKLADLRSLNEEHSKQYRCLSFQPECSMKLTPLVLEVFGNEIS
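Inhibition of the VDR/SRC2-3 peptide interaction is quantified by fluorescence polarization. Compounds (23 nl, pintool) incubate with the reagents for 2 hours at ambient room temperature.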
HP1b chromo inh – HTS for Inhibitors of HP1-beta Chromodomain Interactions with Methylated Histone Tails; Potency, µM (highest dose often 114 µM), inactives show top-dose activity change, negative = inhibition, usual class: inhibitors; 0.56% of 390,000 active; Chromobox protein homolog 1 (Homo sapiens), P83916; AlphaScreen HP1-beta / biotin-H3K9me3 peptide binding; further: nearly all actives have a fitted effect of over 70% in size
Target sequence (P83916 whole entry, looked up): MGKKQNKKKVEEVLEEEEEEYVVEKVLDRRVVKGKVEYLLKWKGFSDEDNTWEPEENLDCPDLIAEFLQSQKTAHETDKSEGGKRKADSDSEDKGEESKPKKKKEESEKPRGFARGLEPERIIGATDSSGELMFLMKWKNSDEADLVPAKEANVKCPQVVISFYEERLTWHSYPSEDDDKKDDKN
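Compound inhibition of the preformed complex between 50 nM HP1-beta and 50 nM biotinylated H3K9me3 peptide was read by AlphaScreen. Buffer was PBS pH 7.4 with 0.01% Tween-20. Incubations ran 30 min at room temperature, with 10 ug/mL donor/acceptor beads.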
PLK1 PBD block – qHTS for Inhibitors of PLK1-PDB (polo-like kinase 1 - polo-box domain): Primary Screen; AID 720504, 2013; Potency, µM, without a hit: max response, negative = inhibition, usual class: inhibitors; Serine/threonine-protein kinase PLK1 (Homo sapiens), P53350; 2.8% of 360,000 active; Plk1 PBD binding of FITC phosphopeptide, fluorescence polarization; further: series mostly up to about 57 µM; on the % scale 0 is the no-effect control and ±100 the full control effect; nearly all actives have a fitted effect of over 65% in size
BAZ2B block – qHTS Assay for Inhibitors of BAZ2B. Bromodomain adjacent to zinc finger domain protein 2B (Homo sapiens), Q9UIF8. AlphaScreen BAZ2B-H3K14Ac peptide displacement. Potency, µM (highest dose often 114 µM), for the others: top-dose activity change, negative = inhibition, usual class: inhibitors. 4.4% of 360,000 active; further: on the % scale 0 is the no-effect control and ±100 the full control effect; nearly all actives have a fitted effect of over 60% in size
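In this displacement format the biotinylated H3(5-23) peptide acetylated at Lys14 serves as ligand at 50 nM, with BAZ2B at 50 nM in PBS pH 7.4 containing 0.01% Tween-20. Donor and acceptor beads are 10 ug/mL final.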
Active calls of the source: *; ? = inconclusive; · = no result shown; ! = a repeat was not active; [ ] = dose if it differs, or a comment. The call rests on the fitted dose curve; in most records, active means well fitted curve in the direction sought with a large enough effect; inconclusive means small, poorly fitted or top-dose-only effect, or another doubt; inactive means no such curve, though single readings can be large; an effect the other way counts as inactive or inconclusive. Potency means the concentration at half of the fitted maximal effect.

SMILES	JMJD2A Tudor inh	L3MBTL1 inh	VDR inh	HP1b chromo inh	PLK1 PBD block	BAZ2B block
N=C1C(c2ccccc2)=C(O)CN1c1cccc(S(N)(=O)=O)c1	-12%	2%	-20%	22%	-13%	-5%
CCN1CCN(CCC2Oc3cc([N+](=O)[O-])ccc3NC2=O)CC1 (stereo unspecified)	-7%	-7%	7%	48%	-2%	-5%
O=C(/C=C/c1cccs1)N1CCN(Cc2ccc3c(c2)OCO3)CC1	-19%	-8%	14%	4%	-12%	-10%
CC(C)(C)C(O)(CC#CCN1CCCC1)c1ccccc1 (stereo unspecified)	-4%	-7%	-3%	12%	-5%	-18%
Cc1cc(C)c2nc(SCC(=O)Nc3ccccc3N3CCOCC3)c(C#N)cc2c1	?	·	-8%	?	30µM*	·
CCc1nnc(NC(=O)c2cccnc2SC)s1	-22%	-19%	-1%	7%	0%	9%
Oc1c(N=NC(=S)Nc2ccccc2F)c2ccccc2n1Cc1ccc(F)cc1	?	·	-3%	?	?	?
O=C(Oc1cc(-c2ccccc2)no1)c1ccc(Cl)cc1	-28%[11.4 µM]	·	6%	23%	24µM*	?
C#CCOCCOCCOCCNc1nc(N2CCN(C(=O)[C@H](CCC(=O)O)n3cc(C(N)CO)nn3)CC2)nc(N2CCN(C(=O)[C@H](CCC(=O)O)n3cc(C(N)[C@H](C)CC)nn3)CC2)n1 (stereo partly specified)	35µM*	-17%	-11%	33%	?	35µM*
c1ccc(CNC2=NCCCC2)cc1	?	0%	17%	?	-4%	?
CN(C)c1ccc([C@@H]2[C@@H]([N+](=O)[O-])[C@H]3C=Cc4ccccc4N3[C@H]2C(=O)c2ccc(Cl)cc2)cc1	45µM*	?	-20%	?	-1%	32µM*
Cc1ccc(S(=O)(=O)NNC(=O)c2ccncc2)cc1	79µM*	-1%	6%	6%	-2%	-1%
O=C(Nc1ccc(S(=O)(=O)Nc2cnc3ccccc3n2)cc1)c1cc(F)c(F)cc1Cl	79µM*	·	?	5%	30µM*	-20%
Nc1nc2c(ncn2C2OC(COC(=O)c3ccccc3)C(OC(=O)c3ccccc3)C2OC(=O)c2ccccc2)c(=O)[nH]1 (stereo unspecified)	·	·	-2%	·	·	·
S=C(NCc1cccs1)Nc1ccccc1	3%	7%	-10%	23%	-9%	-21%
CC1CN(C(=O)/C=C/c2ccccc2[N+](=O)[O-])CC(C)O1 (stereo unspecified)	10µM*	-1%	0%	23%[57 µM]	-14%	-14%
O=C(COC(=O)c1c2c(nc3ccccc13)/C(=C/c1ccco1)CC2)NC1CCCC1	?	4.5µM*	-7%	?	?	10µM*
CC1CCN(C(=O)c2[nH]cnc2C(=O)NCC(=O)OCc2ccccc2)CC1	-25%	-12%	7%	4%	-8%	-35%
O=C(NNS(=O)(=O)c1ccccc1)c1cccc(F)c1	8%	-2%[2.29 µM]	-4%	46%	-8%	56µM*
COc1ccccc1CNC(=S)Nc1ccc(S(N)(=O)=O)cc1	-12%	·	4%	9%	21µM*	0%
NC(=S)c1ccc[n+]([C@@H]2O[C@@H](COP(=O)([O-])OP(=O)(O)OC[C@H]3O[C@@H](n4cnc5c(N)ncnc54)[C@H](OP(=O)(O)O)[C@@H]3O)C(O)C2O)c1 (stereo partly specified)	·	·	1%	·	·	·
Cc1cc(C)cc(OCCSc2nc(-c3ccc(C(C)(C)C)cc3)nc3cc(=O)[nH]n23)c1	-36%	·	-6%	3%	·	-17%
c1ccc(NN=C2c3ccccc3-c3ccccc32)cc1	-27%	·	1%	3%	-5%	·
CN(c1ccccc1)c1nc(N)c([N+](=O)[O-])c(N2CCCCC2)n1	?	-30%	6%	-10%	2%	?
CC(C)c1ccc(/C=N/n2c(-c3ccccc3)n[nH]c2=S)cc1	?	-4%[2.29 µM]	7%	20%	-16%	-1%
SMILES	JMJD2A Tudor inh	L3MBTL1 inh	VDR inh	HP1b chromo inh	PLK1 PBD block	BAZ2B block
Cc1ccc(C)c(OCc2cc(C(=O)NC3CCOC(C)(C)C3)no2)c1 (stereo unspecified)	-13%	·	-6%	7%	-7%	-9%
COc1cc(C(=S)N2CCOCC2)cc(OC)c1OC(=O)c1ccc(F)cc1	-35%	-10%	?	?	12µM*	?
COc1cccc(N2CCN(C(=O)C3CCCN(S(=O)(=O)c4ccc(Br)s4)C3)CC2)c1 (stereo unspecified)	?	·	-4%	-8%	·	?
COC(=O)C1=C(C)N(CCc2c[nH]c3ccccc23)C(=O)/C1=C\N(C)C	-32%	1%	?	7%	24µM*	-5%
CCNC(=O)N(C)c1c(CC)nc2ccc(C(=O)N3CCN(C(=O)c4ccco4)CC3)cn12	·	·	·	·	-5%	·
S=C(NCc1ccc(Cl)cc1Cl)NC1CCCCC1	-9%	19%	-10%	50%	-12%	1%
CC(=O)C1=C(OC(=O)C(C)C)c2ccccc2S(=O)(=O)N1Cc1ccccc1	-24%	·	6%	26%	·	?
NC(=O)c1cc[n+](CC2=C(C(=O)O)N3C(=O)[C@@H](NC(=O)C(c4ccccc4)S(=O)(=O)[O-])[C@H]3SC2)cc1 (stereo partly specified)	1.1µM*	-14%	-22%	?	4.7µM*	2%
CN(C)CCn1c(=O)n(Cc2ccco2)c(=O)c2c3c(sc21)CCCCC3	?	-10%	9%	9%	-13%	?
CCn1c(CNC(=O)c2cccs2)n[nH]c1=S	8.9µM*	-10%	-21%	?	-12%	9%
CCOC(=O)C1=C(C)N=c2s/c(=C/c3ccc(OCC(=O)O)cc3)c(=O)n2C1c1ccc(OC)cc1OC (stereo unspecified)	50µM*	-7%	-14%	-9%	?	35µM*
CCO[C@H]1OC(C(=O)O)=C[C@@H](C)[C@@H]1CCCO	-17%	13%	18%	0%	-3%	-1%
COC(=O)c1ccccc1-c1ccc(/C=C2\C(=O)N(c3ccccc3)N=C2c2ccccc2)o1	?	-4%	4%	1.4µM*	?	3.2µM*
Cc1ccc(Cn2c(SCC(=O)NCc3ccccc3Cl)nc3ccsc3c2=O)cc1	-16%	·	16%	20%	·	-10%
COc1ccc(CNCC(=O)Nc2sccc2C#N)cc1	-7%[11.4 µM]	-19%	9%	22%	-12%	50µM*
Oc1ccccc1-c1n[nH]c(=S)n1Cc1ccco1	5.6µM*	·	-11%	-22%	-15%	-34%
CCCCNC(=O)CCC(=O)NNc1nc2ccccc2c2nc(-c3ccccc3)nn12	-12%	8%	-16%	27%	-4%	89µM*!
Cc1ccc(CNC(=O)C2CCN(c3nc4ccccc4n(C)c3=O)CC2)cc1	-11%	·	8%	14%	·	-8%
